Data on 5 compounds can be found in PubChem BioAssay.

Each structure is given as a SMILES string. The source made the active and inactive calls. Unless noted, the rule behind the calls is not given here.

Test [1] can be described thus: compound effects on lung adenocarcinoma cell viability – A549, calcein-AM fluorescence, 48 h, basal, profiling panel (AID 1162). Note: test concentration not given here. The conditions noted are these: higher = more signal.
Test [2] is described as follows: compound effects on differentiated 3T3-L1 adipocyte viability – cell-based, 3T3-L1 adipocytes, calcein-AM fluorescence, 48 h, basal, profiling panel (AID 1163). Note: test concentration not given here. The conditions noted are these: 3T3-L1 adipocytes viability, higher = more signal.
Test [3] is described as follows: compound effects on hepatocellular carcinoma cell viability – HepG2, calcein-AM fluorescence, 48 h, basal, profiling panel (AID 1164). Note: test concentration not given here. As to conditions: higher = more signal.
Test [4] is described as follows: compound effects on multiple myeloma cell viability – MM1S, calcein-AM fluorescence, 48 h, basal, profiling panel (AID 1165). Note: test concentration not given here. As to conditions: higher = more signal.
Test [5] in a line: calcein-AM signal in unstimulated myeloma cells – cell-based, calcein-AM fluorescence, 48 h, PK04 Diversity Set, profiling panel (AID 1166).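 Note: cells grown under basal conditions without added stimulus; test concentration not given here.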 The conditions noted are these: RPMI8226 myeloma viability, higher = more signal.
Test [6] can be described thus: JC-1 mitochondrial signal, unstimulated HepG2 cells – cell-based, JC-1 fluorescence, 24 h, 100 nL compound, profiling panel (AID 1167). Note: test concentration not given here. The conditions noted are these: HepG2 mitochondrial potential, higher = more signal.
Test [7] can be described thus: JC-1 mitochondrial signal, unstimulated adipocytes – cell-based, JC-1 fluorescence, 3T3-L1 adipocytes, 24 h, 100 nL compound, profiling panel (AID 1168). Note: test concentration not given here. As to conditions: JC-1 mitochondrial fluorescence, higher = more signal, called active from +8 up or from −8 down.
Test [8] in a line: JC-1 mitochondrial signal, unstimulated myeloma cells – cell-based, JC-1 fluorescence, RPMI8226, 24 h, 100 nL compound, profiling panel (AID 1169). Note: test concentration not given here. As to conditions: JC-1 mitochondrial potential fluorescence, higher = more signal.
A short description of test [9]: JC-1 mitochondrial signal, unstimulated MM1S myeloma – cell-based, JC-1 fluorescence, 24 h, 100 nL compound, profiling panel (AID 1170). Note: test concentration not given here. The conditions noted are these: MM1S mitochondrial potential, higher = more signal.
Test [10] in a line: resazurin metabolic signal in A549 cells – cell-based, resazurin fluorescence, 24 h, PK04 Diversity Set, profiling panel (AID 1171). Note: test concentration not given here. As to conditions: A549 viability, higher = more signal, called active from +8 up or from −8 down. In general terms: The colour change of resazurin is a common sign of viable cells or microbes.
Test [11] is described as follows: resazurin metabolic signal in HepG2 cells – cell-based, resazurin fluorescence, 24 h, PK04 Diversity Set, profiling panel (AID 1172). Note: test concentration not given here. As to conditions: HepG2 viability, higher = more signal.
A short description of test [12]: budding yeast growth changes without added modifier – OD600, strain BY4716, 24 h, basal condition, primary screen (AID 1173). As to conditions: S. cerevisiae BY4716 growth, OD600, 24 h; higher = more signal, called active from +8 up or from −8 down.
The nature of test [13]: viability profiling in MM1S myeloma cells – cell-based, resazurin fluorescence, basal, 24 h, PK04 Diversity Set, profiling panel (AID 1174). Note: test concentration not given here. The conditions noted are these: higher = more signal, called active from +8 up or from −8 down.
Test [14] deals with Dihydroorotate dehydrogenase (quinone), mitochondrial (Plasmodium falciparum (isolate 3D7)) (UniProt Q08210). Kind of test: inhibition of P. falciparum DHODH – biochemical, C-terminal His tag, absorbance 600 nm, primary screen (AID 1175).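 Note: recombinant parasite enzyme with a five histidine tag at its C terminus; test concentration not given here.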 The conditions noted are these: PfDHODH enzyme, DCIP absorbance 600 nm; higher = more signal, called active from +8 up or from −8 down.
Dihydroorotate dehydrogenase (quinone), mitochondrial (Plasmodium falciparum (isolate 3D7)), sequence (Q08210 whole entry, looked up): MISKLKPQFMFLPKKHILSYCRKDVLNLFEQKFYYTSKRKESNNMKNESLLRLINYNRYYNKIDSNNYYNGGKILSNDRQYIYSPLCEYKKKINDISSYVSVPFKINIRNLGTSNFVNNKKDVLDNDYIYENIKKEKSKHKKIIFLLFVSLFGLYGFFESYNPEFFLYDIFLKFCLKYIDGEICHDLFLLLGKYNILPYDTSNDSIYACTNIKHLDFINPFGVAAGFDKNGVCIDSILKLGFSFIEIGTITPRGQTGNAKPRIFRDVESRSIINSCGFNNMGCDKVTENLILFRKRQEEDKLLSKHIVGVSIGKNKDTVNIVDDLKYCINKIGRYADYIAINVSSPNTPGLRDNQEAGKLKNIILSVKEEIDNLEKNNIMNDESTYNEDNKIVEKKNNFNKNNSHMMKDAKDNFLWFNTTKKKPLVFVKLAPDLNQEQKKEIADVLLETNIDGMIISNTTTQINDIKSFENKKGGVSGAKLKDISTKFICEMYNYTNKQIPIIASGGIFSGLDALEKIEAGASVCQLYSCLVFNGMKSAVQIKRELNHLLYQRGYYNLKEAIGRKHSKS
Test [15] is described as follows: inhibition of PAO1 biofilm formation – strain PAO1, LB-PBS medium, absorbance 600 nm, primary screen (AID 1176). Note: test concentration not given here. As to conditions: P. aeruginosa PAO1 growth/biofilm, A600, 12 h; higher = more signal.
A short description of test [16]: growth modulation of vineyard yeast isolate – strain RM11-1a, OD600, basal, 24 h, primary screen (AID 1177).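 Note: cultures grown under basal conditions with no added stressor; test concentration not given here.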 As to conditions: S. cerevisiae RM11-1a growth, OD600, 24 h; higher = more signal, called active from +8 up or from −8 down.
The nature of test [17]: growth of efflux-deficient E. coli DRC39 – strain DRC39, OD650, 24 h, E. coli filamentation inducers, primary screen (AID 1178).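 Note: growth measured as culture turbidity by optical density at 650 nm; test concentration not given here.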 The conditions noted are these: E. coli DRC39 acrAB, higher = more signal, called active from +8 up or from −8 down.
Test [18] can be described thus: growth of efflux-deficient E. coli DRC39 – strain DRC39, OD650, 48 h, E. coli filamentation inducers, primary screen (AID 1179).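 Note: screen aims at cell division blockers that make cells filament.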 As to conditions: E. coli DRC39 delta-acrAB growth, higher = more signal, called active from +8 up or from −8 down.
Test [19] is described as follows: viability profiling in RPMI8226 myeloma cells – cell-based, resazurin fluorescence, basal, 24 h, PK04 Diversity Set, profiling panel (AID 1180).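 Note: RPMI8826 multiple myeloma cell line at 5000 cells per well; test concentration not given here.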 The conditions noted are these: higher = more signal.
The target of test [20] is E3 ubiquitin-protein ligase XIAP (Homo sapiens) (UniProt P98170). Kind of test: small molecules binding XIAP protein – biophysical, small-molecule microarray, fluorescence 635 nm, primary screen (AID 1181).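 Note: score merges 667 nm emission and signal to noise over triplicate slides.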 As to conditions: higher = more signal.
E3 ubiquitin-protein ligase XIAP (Homo sapiens), sequence (P98170 whole entry, looked up): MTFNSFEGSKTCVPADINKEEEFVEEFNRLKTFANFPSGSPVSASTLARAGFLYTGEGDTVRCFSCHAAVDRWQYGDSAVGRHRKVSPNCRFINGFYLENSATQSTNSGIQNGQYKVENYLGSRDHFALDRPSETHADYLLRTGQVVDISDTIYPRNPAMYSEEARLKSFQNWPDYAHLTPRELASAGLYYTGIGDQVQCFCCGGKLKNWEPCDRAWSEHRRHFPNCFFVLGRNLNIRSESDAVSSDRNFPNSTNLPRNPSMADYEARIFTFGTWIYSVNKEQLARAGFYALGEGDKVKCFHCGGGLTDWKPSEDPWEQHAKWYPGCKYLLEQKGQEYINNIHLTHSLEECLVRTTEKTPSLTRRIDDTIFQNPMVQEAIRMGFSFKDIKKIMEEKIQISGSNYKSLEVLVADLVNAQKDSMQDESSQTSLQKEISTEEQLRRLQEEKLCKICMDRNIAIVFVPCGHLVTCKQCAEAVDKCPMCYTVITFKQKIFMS

Regarding `C=CCOC(=O)[C@H]1[C@@H]2C(=O)O[C@@H](c3ccccc3)[C@@H](c3ccccc3)N2[C@@H](c2ccc(OCCOC(=O)[C@@H]3C[C@@H]4C(=O)N[C@@H](CCCCNC(C)=O)C(=O)N4[C@@H]3c3ccc(O)cc3)cc2)[C@]12C(=O)Nc1ccccc12`, the z-score in test [1] is -0.41; in test [2], 1.85; in test [3] it was -0.578; in [4] it was -0.0774; in [5], -0.133; in [6], -1.7. Further, the z-score in test [7] was 0.703 (inactive); in [8] it was -0.611; in test [9], -0.95; in test [10] it was -1.57 (inactive); in test [11] it was -0.707; in test [12] it was 0.857 (inactive). For the same compound, the z-score in test [13] was -0.0524 (inactive); in test [15], 1.83 (inactive); in [16], 1.74 (inactive); in test [17] it was -0.605 (inactive); in [18], -1.35 (inactive); in test [19] it was -0.407. For the same compound, the composite z-score in [14] is 0.0572 (inactive); in [20] it was -0.0018.

With `CN1C(=O)C2C=CC(C(O)c3ccc([N+](=O)[O-])cc3)N(N3CCCCC3)C2C1=O` (stereo not given), the z-score in test [1] was -0.234; in test [2], -0.69; in test [3], -0.384; in test [4] it was -0.324; in [5] it was -0.721; in [6] it was -1.24. In addition, the z-score is -0.927 (inactive) in test [7]; 0.0849 in test [8]; 0.134 in test [9]; -0.197 (inactive) in test [10]; -0.777 in test [11]; 0.217 (inactive) in test [12]. Also, the z-score in test [13] is -0.51 (inactive); in test [15], 0.711 (inactive); in [16], 0.189 (inactive); in test [17] it was -0.884 (inactive); in test [18], -1.24 (inactive); in test [19], -0.85. In addition, the composite z-score is 0.0871 (inactive) in test [14] and 0.384 in test [20].

`[N-]=[N+]=NCc1ccccc1[C@@H]1OC(c2ccc(OCCCO)cc2)=N[C@]1(Cc1ccccc1)C(=O)NCC(O)CO` (stereo not given in full): the z-score in test [1] was 0.939; in test [2] it was -1.16; in test [3], 0.78; in test [4] it was -1.07; in test [5], -0.596; in test [6] it was -0.474. The z-score in [7] was -0.672 (inactive); in test [8], -0.596; in test [9] it was -0.471; in [10], 0.424 (inactive); in [11], 0.597; in [12], -0.293 (inactive). For the same compound, the z-score in test [13] was -0.869 (inactive); in [15], 1.35 (inactive); in [16], -0.0888 (inactive); in [17], -0.151 (inactive); in test [18] it was -0.465 (inactive); in [19] it was -0.665. Moreover, the values for the composite z-score in test [14] and in test [20] were -0.0408 (inactive) and -0.0294, respectively.

Take `NC(=O)NCC#Cc1ccc2c(c1)[C@]1(C(=O)N2)[C@H](c2ccccc2OCCO)N2[C@H](c3ccccc3)[C@H](c3ccccc3)OC(=O)[C@H]2[C@@H]1C(=O)Nc1nc2ccccc2s1`: the z-score in test [1] was 0.334; in test [2], 0.226; in test [3] it was -0.126; in test [4] it was 0.0225; in test [5], -0.048; in [6], -2.78. For the same compound, the z-score in test [7] is 2.99 (inactive); in test [8], -0.885; in [9], -1.73; in [10], 0.659 (inactive); in test [11] it was 0.851; in test [12], 1.21 (inactive). Besides, the z-score was 0.528 (inactive) in test [13]; 2.29 (inactive) in test [15]; 2.16 (inactive) in test [16]; 0.525 (inactive) in test [17]; 0.24 (inactive) in [18]; 0.744 in [19]. Further, the figures for the composite z-score in [14] and in test [20] were -1.12 (inactive) and -0.102, respectively.

Turning to `COC(=O)[C@@]1(Cc2ccc(OC)cc2)[C@H]2c3cc(C(=O)N(C)C)n(CCc4ccccn4)c3C[C@H]2CN1C(=O)c1ccccc1`, the z-score in [1] was -0.982; in [2], -0.812; in test [3], -0.173; in test [4], -1.19; in [5], -2.59; in test [6], -0.0203. For the same compound, the z-score is -1.04 (inactive) in test [7]; -0.772 in test [8]; -1.35 in [9]; -0.735 (inactive) in test [10]; -1.31 in test [11]; 2.55 (inactive) in test [12]. In addition, the z-score in test [13] is -2.34 (inactive); in test [15], 0.908 (inactive); in test [16], 1.51 (inactive); in [17] it was -1.2 (inactive); in test [18], -0.655 (inactive); in test [19] it was -1.93. Moreover, the composite z-score in test [14] was -0.0595 (inactive); in [20] it was 0.264.
